# Measured values from PubChem BioAssay AID493036 (Sanford-Burnham Center for Chemical Genomics, 2011).
# The campaign covered roughly 330,000 compounds. About 560 (0.17%) were called active.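 The calls were made as follows: active = activation at or above 40% of the spot to cytoplasm intensity ratio, with at least 20 cells analyzed; inconclusive = wells under 20 cells, flagged as cytotoxic or low count; inactive = the rest.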 What follows is part of a selection rich in actives, with near analogues and random picks from the rest.
# Experiments:
# [1] = agonists of human NTR1, primary screen, imaging, U2OS cells, beta-arrestin-GFP, high content (AID 493036); details: NTR1-U2OS beta-arrestin-GFP spot imaging, agonist mode; measured here: cell count, cytotoxicity flag; at 20 µM;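 as to activation: 0% = DMSO without peptide and 100% = 100 nM NTR1 peptide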
# [2] = biological target: Neurotensin receptor type 1 (Homo sapiens) (UniProt P30989); experiment: as above; details: NTR1-U2OS beta-arrestin-GFP spot imaging, agonist mode; at 20 µM; stronger effect = higher value
# Neurotensin receptor type 1 (Homo sapiens), sequence (P30989 whole entry, looked up): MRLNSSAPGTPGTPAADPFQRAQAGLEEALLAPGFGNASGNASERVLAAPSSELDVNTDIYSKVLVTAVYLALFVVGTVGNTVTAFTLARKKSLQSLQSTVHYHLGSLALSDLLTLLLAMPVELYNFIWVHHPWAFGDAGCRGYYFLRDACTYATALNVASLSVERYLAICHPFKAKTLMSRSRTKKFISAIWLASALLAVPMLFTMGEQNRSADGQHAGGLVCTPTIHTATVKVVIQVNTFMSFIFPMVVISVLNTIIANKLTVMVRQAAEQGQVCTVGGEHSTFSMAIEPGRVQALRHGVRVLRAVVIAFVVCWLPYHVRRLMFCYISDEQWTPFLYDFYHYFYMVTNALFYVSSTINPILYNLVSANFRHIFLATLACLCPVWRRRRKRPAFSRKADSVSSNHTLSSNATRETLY
Structure (SMILES),cell count [1] [cells],activation [2]
CC1CCCCN1Cc1cccnc1 (stereo not given),41,1.8% (inactive)
O=C1NC(=O)N(CCc2ccc(F)cc2)C(=O)/C1=C/C=C/c1ccccc1,50,41.5% (active)
O=C(O)COc1ccccc1/C=C1\C(=O)NC(=O)N(CCC2=CCCCC2)C1=O,52,0% (inactive)
O=C(CCCn1c(=O)[nH]c2cc(Cl)ccc2c1=O)N1CCC2(CC1)OCCO2,62,1.7% (inactive)
Cc1cccc(N2C(=O)NC(=O)/C(=C\c3cnn(-c4ccccc4)c3)C2=O)c1,57,45.7% (active)
O=C1NC(=O)N(Cc2ccco2)C(=O)/C1=C\c1ccc(-c2ccc(F)cc2)o1,62,23.3% (inactive)
COc1cccc(N2C(=O)NC(=O)/C(=C\c3ccc([N+](=O)[O-])s3)C2=O)c1,25,-0.6% (inactive)
COC(=O)C1=C(c2cc3ccccc3s2)C[C@@H]2CC[C@H]1N2C(=O)NCCO,97,0.3% (inactive)
O=C1NC(=O)N(c2ccccc2)C(=O)/C1=C/c1ccc([N+](=O)[O-])s1,47,-0.1% (inactive)
COc1ccc(C(=O)C2CN(C)CC2C(=O)c2ccc(OC)cc2)cc1 (stereo not given),41,-0.1% (inactive)
